For 40 compounds, Potency results are on record in PubChem BioAssay (NCATS).

Each structure is given as a SMILES string. Values without a mark were called inactive.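 The calls were made as follows: active = compounds whose dose series gives a full or clear partial fitted curve of increased nuclear translocation; inconclusive = weak partial curve or effect only at the top dose; inactive = no dose-dependent translocation response.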
Potency is read from the fitted curve at half-maximal effect.

Chain of Glucocorticoid receptor (Homo sapiens) (P04150 whole entry, looked up): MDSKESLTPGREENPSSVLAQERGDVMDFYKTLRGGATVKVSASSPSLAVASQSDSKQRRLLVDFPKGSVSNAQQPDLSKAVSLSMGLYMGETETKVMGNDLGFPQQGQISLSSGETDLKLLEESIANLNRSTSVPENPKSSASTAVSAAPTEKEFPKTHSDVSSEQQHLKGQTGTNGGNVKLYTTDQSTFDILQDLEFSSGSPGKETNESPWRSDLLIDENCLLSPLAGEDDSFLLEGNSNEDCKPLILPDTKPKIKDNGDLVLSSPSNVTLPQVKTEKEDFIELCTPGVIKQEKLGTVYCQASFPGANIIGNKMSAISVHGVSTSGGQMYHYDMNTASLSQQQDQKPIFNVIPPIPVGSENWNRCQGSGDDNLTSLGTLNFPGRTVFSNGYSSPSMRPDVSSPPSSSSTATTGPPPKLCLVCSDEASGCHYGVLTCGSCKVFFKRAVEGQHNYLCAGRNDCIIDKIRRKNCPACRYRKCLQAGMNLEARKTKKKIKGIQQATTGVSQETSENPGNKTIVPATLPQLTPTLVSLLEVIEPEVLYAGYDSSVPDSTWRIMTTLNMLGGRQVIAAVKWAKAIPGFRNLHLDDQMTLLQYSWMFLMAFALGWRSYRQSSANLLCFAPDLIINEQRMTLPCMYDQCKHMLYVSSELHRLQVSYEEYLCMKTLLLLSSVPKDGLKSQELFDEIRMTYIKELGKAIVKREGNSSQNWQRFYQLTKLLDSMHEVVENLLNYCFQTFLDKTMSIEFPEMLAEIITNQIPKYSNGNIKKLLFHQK

This test addresses Glucocorticoid receptor (Homo sapiens) (UniProt P04150). Kind of test: GR-GFP Redistribution (AID 450). To be noted: U2OS GR-GFP nuclear translocation, laser cytometry, 2 h. An excerpt: NIH Molecular Libraries Screening Centers Network [MLSCN]
NIH Chemical Genomics Center [NCGC]
The glucocorticoid receptor (GR) Redistribution assay (BioImage) enables the visualization of GR cytoplasmic to nuclear translocation by the use of a GR-GFP fusion. GR is normally cytosolic, however ligands such as dexamethasone, cause nuclear translocation where the protein binds to response elements and interacts with various co-factors to modulate transcription. Because both functional agonists and antagonists can induce nuclear translocation, this assay can detect ligands regardless of their effects on gene expression. GR-GFP expressing U20S cells were used here. Dexamethasone was the positive control for translocation and data normalization. Detection of nuclear translocation was performed in 1536-well plates using the Acumen laser scanning plate cytometer (TTP LabTech). Validation of this assay and a detailed protocol have been described.
NCGC Assay Protocol Summary:
GR-GFP U2OS cells were maintained in DMEM with Glutamax and high glucose, 1% v/v penicillin-streptomycin, and 0.5 mg/mL Geneticin. For cell culture, 10% […] fetal bovine serum (FBS) was used (Invitrogen #26140-079). For cell plating 10% dextran, charcoal-stripped FBS (Hyclone SH30068.03) was used. U2OS cells were trypsin treated, suspended in medium, and passed through a 40 um basket filter. The cells were seeded at 600 cells/5 uL/well into clear-bottom black sided 1536-well plates and incubated for approximately 20 hrs, 37degC, 5%, CO2 in a tissue culture incubator. Twenty-three nL of compound was delivered by pin tool and the plates were incubated as above for 2 hrs. The compounds were tested as a 7-point titration ranging from 46 uM to 0.6 nM. The cells were fixed using the Kalypsys Washer/Dispenser station. The fixing protocol involved aspiration of the cell media, addition of 6 uL/well of PBS, aspiration of PBS, addition of 5uL/well of 100% methanol, aspiration of methanol, and addition of 3 uL/well PBS with 1.5 uM propidium iodide (PI). The plates were read by the Acumen Explorer using a 1 x 8 um scan of the whole well area. PI fluorescence triggered the collection of PI and GFP signals. A nuclei population was defined by a 10 to 100 um width and depth filter that eliminated small and large fluorescent particles. Two subpopulations of nuclei were then defined by peak intensity of GFP fluorescence to obtain translocated and untranslocated objects. The number of translocated objects was used for data normalization.
Keywords: NIH Roadmap, MLSCN, MLI, MLSMR, sOGT, qHTS, NCGC
As to `Cc1ccc(-n2c(O)c(C=NCCN3CCOCC3)c(=O)[nH]c2=O)cc1`, the Potency was more than 20.6 µM.
The value for `CN1C(=O)CN=C(c2ccc(Cl)cc2)c2cc(Cl)ccc21` was more than 20.6 µM; that for `COc1cccc(CN2CCN(C(=O)COc3ccc4ccccc4c3)CC2)c1` was more than 20.6 µM.
The value for `O=c1[nH]c(=O)n(CCc2ccccc2)c(O)c1C=NCCCn1ccnc1` was more than 20.6 µM; that for `Cn1c(O)c(C=NCCCNC2CCCCC2)c(=O)n(C)c1=O` was more than 20.6 µM; that for `CNc1ccc2oc(C[C@@H]3O[C@@]4(CC[C@H]3C)O[C@@H]([C@@H](C)C(=O)c3ccc[nH]3)[C@@H](C)C[C@H]4C)nc2c1C(=O)O` was more than 46 µM.
As to `C=C(C)[C@@H]1CN[C@H](C(=O)O)[C@H]1CC(=O)O`, the Potency is more than 46 µM.
The value for `O=C1c2ccccc2C(=O)N1Cc1nc2ccccc2c(=O)n1-c1cccnc1` was more than 20.6 µM; that for `CCN(CC)CCN=Cc1c(O)n(CCc2ccccc2)c(=O)[nH]c1=O` was more than 20.6 µM; that for `CC(=C1C(=O)c2ccccc2C1=O)N1CCN(CCN=Cc2c(O)n(C)c(=O)n(C)c2=O)CC1` was more than 20.6 µM.
The value for `CCCCCCn1c(O)c(C=NC2CCN(Cc3ccccc3)CC2)c(=O)[nH]c1=O` was more than 20.6 µM; that for `CCCCCC[C@H]1C(=O)O[C@@H](C)[C@H](NC(=O)c2cccc(NC=O)c2O)C(=O)O[C@@H](C)[C@@H]1OC(=O)CC(C)C` was more than 46 µM; that for `COc1ccccc1-n1c(O)c(C=NCCCn2ccnc2)c(=O)[nH]c1=O` was more than 20.6 µM.
The value for `CCCCSP1(=S)NCCCO1` (stereo not given) was more than 20.6 µM.
On to `CCN(CC)c1ncnc2c1ncn2[C@@H]1O[C@@H](COP(=O)(O)OP(=O)(O)C(Br)(Br)P(=O)(O)O)[C@H](O)[C@H]1O`, for which the Potency was more than 46 µM.
`CCCCNC(=O)Nc1ccc(C(O)(C(=O)OCC)C(F)(F)F)cc1` (stereo not given): the Potency is more than 20.6 µM.
To `O=c1cccc2n1C[C@@H]1C[C@H]2CN2CCCC[C@H]12` belongs more than 46 µM.
Consider `CCOC(C(=O)OCC(O)CN(CC)CC)(c1ccccc1)c1ccccc1` (stereo not given), for which the Potency is more than 20.6 µM.
As for `N[C@@H]1CCc2cc(O)c(O)cc2C1`, the Potency was more than 46 µM.
To `CN1CCC(OC(=O)C2c3ccccc3Oc3ccccc32)CC1` belongs more than 20.6 µM.
With `CCN(CC)CCCC(C)N=C(c1ccccc1)c1c(O)n(C)c(=O)n(C)c1=O` (stereo not given), the Potency is more than 20.6 µM.
The value for `CC(C)Cc1[nH]c(=O)c(C#N)c2c1CCC2` was more than 20.6 µM.
The value for `CC1CN=C(Nc2ccc(N(C)C)cc2)S1` (stereo not given) was more than 20.6 µM; that for `CCOc1ccc(-n2c(O)c(C=NCCN3CCNCC3)c(=O)[nH]c2=O)cc1` was more than 20.6 µM.
Turning to `CN1C[C@H](CO)C=C2c3cccc4[nH]cc(c34)C[C@H]21`, the Potency was more than 46 µM.
To `CCN1C[C@@]2(COC(=O)c3ccccc3N3C(=O)C[C@H](C)C3=O)CC[C@H](OC)[C@@]34[C@@H]5CC6[C@@H](OC)C[C@@](O)([C@H]5[C@H]6OC)C(O)([C@@H]13)[C@@H](OC)[C@H]24` belongs more than 46 µM; to `O[C@@H]1CCCC[C@H]1N1CCC(c2ccccc2)CC1`, more than 46 µM; to `COc1cccc(-n2c(C)nc3ccccc3c2=O)c1`, more than 20.6 µM.
The value for `C=C(C)[C@H]1Cc2c(ccc3c2O[C@H]2COc4cc(OC)c(OC)cc4[C@@H]2C3=O)O1` was more than 46 µM; that for `CC[C@H](CO)NC(=O)[C@H]1C=C2c3cccc4[nH]cc(c34)C[C@H]2N(C)C1` was more than 46 µM.
On to `CC(C)(C)NC[C@H](O)c1ccccc1Cl`, for which the Potency is more than 46 µM.
In the case of `COCC(C)OC(=O)c1c(N)n(Cc2ccco2)c2nc3ccccc3nc12` (stereo not given), the Potency is more than 20.6 µM.
Turning to `C[C@@H]1CCC/C=C\[C@H]2C[C@H](O)C[C@@H]2[C@H](O)/C=C\C(=O)O1`, the Potency was more than 46 µM.
In the case of `CCOC(=O)c1cc(C)n(CCc2cnc[nH]2)c1C`, the Potency is more than 20.6 µM.
For the compound `CCCCCCn1c(O)c(C(C)=NC)c(=O)[nH]c1=O`, the Potency is more than 20.6 µM.
To `Nc1c(C(=O)NCc2ccco2)c2nc3ccccc3nc2n1CCN1CCCCC1` belongs more than 20.6 µM.
The value for `C=CCN1CCc2cccc3c2[C@@H]1Cc1ccc(O)c(O)c1-3` was more than 46 µM.
In the case of `CN(C)CCOC(=O)c1cn(Cc2ccccc2)c2ccccc12`, the Potency is more than 20.6 µM.
To `CC(C)(O)[C@H]1[C@H]2OC(=O)[C@@H]1[C@]1(O)C[C@H]3O[C@]34C(=O)O[C@H]2[C@]14C` belongs more than 46 µM; to `C=C[C@@H]1CN2CC[C@@H]1C[C@H]2[C@H](O)c1ccnc2ccccc12`, more than 46 µM.
